Source: PubChem BioAssay AID1159580 (chemical genetic matrix, 2015)
“And” between values parts separate entries of the source, which are not always exact repeats. Equal entries are not always repeated. The whole screen tested about 5,500 compounds, of which about 2,000 (36%) were called active. Not shown: some 18% with an inconclusive outcome. Rule as the data show it: active = normalized growth mostly below about 0.91 (no sharp cut-off); inconclusive = no clear call, values can overlap the other calls; inactive = mostly above about 0.92. This is one part of the list.

Experiment: chemical genetic growth profiling, strain panel (AID 1159580);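 also: tested at 20 µM; growth read once vehicle control cultures reached saturation at 30 °C; 1 = growth at the plate median or of vehicle wells; lower values mean less growth of the strain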
Conditions: S. cerevisiae deletion strains, growth OD

Measured: normalized growth

CC(Cc1ccc(O)c(O)c1)(NN)C(=O)O (stereo not drawn)
inactive: locus YAL021C, strain ccr4, stronger effect = lower value 1 | locus YAL026C, strain drs2, stronger effect = lower value 1 | locus YAL030W, strain snc1, stronger effect = lower value 0.997 | locus YBL061C, strain skt5, stronger effect = lower value 1.01 | locus YBR009C, strain hhf1, stronger effect = lower value 0.982 | locus YBR021W, strain FUR4, stronger effect = lower value 1.01 | locus YBR023C, strain chs3, stronger effect = lower value 0.976 | locus YBR171W, strain sec66, stronger effect = lower value 1.01 | locus YBR229C, strain ROT2, stronger effect = lower value 1 | locus YBR231C, strain swc5, stronger effect = lower value 0.997 | locus YBR279W, strain paf1, stronger effect = lower value 0.988 | locus YCL011C, strain gbp2, stronger effect = lower value 1.02 | locus YCL016C, strain dcc1, stronger effect = lower value 1.01 | locus YCL029C, strain bik1, stronger effect = lower value 1.02 | locus YCL069W, strain vba3, stronger effect = lower value 1 | locus YCR088W, strain abp1, stronger effect = lower value 1 | locus YDL005C, strain med2, stronger effect = lower value 1 | locus YDL035C, strain GPR1, stronger effect = lower value 1 | locus YDL040C, strain nat1, stronger effect = lower value 1 | locus YDL074C, strain BRE1, stronger effect = lower value 0.972 | locus YDL101C, strain DUN1, stronger effect = lower value 1.02 | locus YDL134C, strain PPH21, stronger effect = lower value 1.04 | locus YDL185W, strain tfp1, stronger effect = lower value 0.989 | locus YDL192W, strain arf1, stronger effect = lower value 1.01 | locus YDR001C, strain nth1, stronger effect = lower value 0.994 | locus YDR069C, strain doa4, stronger effect = lower value 0.99 | locus YDR101C, strain arx1, stronger effect = lower value 1 | locus YDR137W, strain rgp1, stronger effect = lower value 1.04 | locus YDR159W, strain sac3, stronger effect = lower value 1 | locus YDR162C, strain NBP2, stronger effect = lower value 1.01 | locus YDR195W, strain ref2 0.972 | locus YDR297W, strain sur2, stronger effect = lower value 1 | locus YDR318W, strain mcm21, stronger effect = lower value 1.01 | locus YDR334W, strain swr1, stronger effect = lower value 0.999 | locus YDR335W, strain msn5, stronger effect = lower value 0.982 | locus YDR388W, stronger effect = lower value 1.01 | locus YDR392W, strain spt3, stronger effect = lower value 0.985 | locus YDR502C, strain sam2, stronger effect = lower value 1.01 | locus YEL003W, strain gim4, stronger effect = lower value 0.991 | locus YEL037C, strain rad23, stronger effect = lower value 1.02 | locus YEL061C, strain CIN8 (second series), stronger effect = lower value 0.999 | locus YEL061C, strain CIN8, stronger effect = lower value 1.01 | locus YER015W, strain faa2, stronger effect = lower value 0.984 | locus YER016W, strain bim1, stronger effect = lower value 1.01 | locus YER110C, stronger effect = lower value 1.02 | locus YER111C, strain swi4, stronger effect = lower value 1.01 | locus YER155C, strain BEM2 (second series), stronger effect = lower value 1.01 | locus YER155C, strain BEM2, stronger effect = lower value 0.999 | locus YER167W, strain BCK2, stronger effect = lower value 1.01 | locus YFR010W, strain ubp6, stronger effect = lower value 0.986 | locus YGL078C, strain dbp3, stronger effect = lower value 0.979 | locus YGL086W, strain mad1, stronger effect = lower value 1.02 | locus YGL167C, strain pmr1, stronger effect = lower value 1 | locus YGL173C, strain kem1, stronger effect = lower value 1.03 | locus YGL227W, strain vid30, stronger effect = lower value 0.989 | locus YGL240W, strain doc1, stronger effect = lower value 1 | locus YGL248W, strain PDE1, stronger effect = lower value 0.991 | locus YGL253W, strain hxk2, stronger effect = lower value 0.997 | locus YGR078C, strain PAC10, stronger effect = lower value 0.966 | locus YGR135W, strain pre9, stronger effect = lower value 1.01 | locus YGR229C, strain SMI1, stronger effect = lower value 0.992 | locus YGR252W, strain gcn5, stronger effect = lower value 1.01 | locus YHR013C, strain ard1, stronger effect = lower value 1.04 | locus YHR027C, strain rpn1, stronger effect = lower value 0.995 | locus YHR030C, strain SLT2, stronger effect = lower value 0.997 and 0.958 | locus YHR079C, strain IRE1 (second series), stronger effect = lower value 1.02 | locus YHR079C, strain IRE1, stronger effect = lower value 0.961 | locus YHR094C, strain hxt1, stronger effect = lower value 1.01 | locus YHR129C, strain ARP1, stronger effect = lower value 1.01 | locus YHR142W, strain chs7, stronger effect = lower value 1.02 | locus YHR200W, strain rpn10, stronger effect = lower value 1.01 | locus YIL066C, strain RNR3, stronger effect = lower value 0.965 | locus YIL073C, strain SPO22, stronger effect = lower value 1.14 | locus YIL125W, strain kgd1, stronger effect = lower value 1 | locus YIR030C, strain dcg1, stronger effect = lower value 1.01 | locus YJL092W, strain hpr5, stronger effect = lower value 0.997 | locus YJL095W, strain BCK1 (second series), stronger effect = lower value 0.996 | locus YJL095W, strain BCK1, stronger effect = lower value 1 and 0.954 | locus YJL115W, strain asf1, stronger effect = lower value 0.983 | locus YJL129C, strain trk1, stronger effect = lower value 1.02 | locus YJL134W, strain LCB3, stronger effect = lower value 1 | locus YJL154C, strain vps35, stronger effect = lower value 1.01 | locus YJL164C, strain tpk1, stronger effect = lower value 1.01 | locus YJL166W, strain qcr8, stronger effect = lower value 1.02 | locus YJL168C, strain set2, stronger effect = lower value 1.01 | locus YJL187C, strain SWE1 (second series), stronger effect = lower value 1 | locus YJR043C, strain POL32, stronger effect = lower value 1.01 | locus YJR066W, strain TOR1, stronger effect = lower value 0.936
